Test results from the supplement of paper PMC3545927.
The list shows a part of the results. No count for the full screen is at hand.

Target: furin, P09958
Test: furin cleavage Z-score vs untreated control; higher = more cleavage, active = 3.5 or more, inactive = 1 or less, 8 variable residues between constant flanks
Procedure, shortened: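 The cleavage Z-score is the log read count relative to furin-free reactions, lowess-adjusted and scaled by median absolute deviation. Counts came from sequencing DNA released from bead-bound 8-mer peptide–cDNA fusions after digestion with purified furin for 7.5, 15 or 30 min.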
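Further: purified furin at 1:10 enzyme:substrate in 50 mM HEPES pH 7.5.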

Sequence of furin, P09958 (P09958 whole entry): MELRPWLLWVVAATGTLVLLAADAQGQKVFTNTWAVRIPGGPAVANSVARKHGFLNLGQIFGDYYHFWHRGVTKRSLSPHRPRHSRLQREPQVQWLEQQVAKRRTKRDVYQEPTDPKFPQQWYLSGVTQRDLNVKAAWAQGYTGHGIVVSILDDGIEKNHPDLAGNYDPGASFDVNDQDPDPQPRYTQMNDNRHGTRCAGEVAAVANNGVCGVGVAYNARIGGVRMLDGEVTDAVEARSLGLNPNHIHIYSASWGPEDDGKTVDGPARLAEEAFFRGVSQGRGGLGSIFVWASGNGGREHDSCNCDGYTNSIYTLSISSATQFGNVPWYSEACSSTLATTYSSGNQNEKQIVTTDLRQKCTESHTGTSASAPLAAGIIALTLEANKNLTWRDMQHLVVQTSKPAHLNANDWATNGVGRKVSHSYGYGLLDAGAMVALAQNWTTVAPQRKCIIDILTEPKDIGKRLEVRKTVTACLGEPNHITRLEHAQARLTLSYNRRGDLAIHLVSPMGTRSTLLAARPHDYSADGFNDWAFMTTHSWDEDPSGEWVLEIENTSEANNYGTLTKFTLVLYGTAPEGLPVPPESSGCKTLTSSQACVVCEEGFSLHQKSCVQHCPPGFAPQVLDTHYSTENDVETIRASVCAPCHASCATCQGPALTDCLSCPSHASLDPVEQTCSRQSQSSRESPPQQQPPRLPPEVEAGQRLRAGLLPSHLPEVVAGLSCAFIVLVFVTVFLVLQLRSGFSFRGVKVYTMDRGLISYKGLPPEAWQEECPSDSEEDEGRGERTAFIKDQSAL

## CAEVITSTWVAGNASASA [HC2184]
7.5 min
  furin cleavage Z-score: -0.201 (inactive)
15 min
  furin cleavage Z-score: -0.151 (inactive)
30 min
  furin cleavage Z-score: 0.767 (inactive)

## CAMEECKQHLAGNASASA [HC31]
7.5 min
  furin cleavage Z-score: 0.641 (inactive)
15 min
  furin cleavage Z-score: 0.811 (inactive)
30 min
  furin cleavage Z-score: 0.523 (inactive)

## CADVPRRKRKAGNASASA [FS-1316]
7.5 min
  furin cleavage Z-score: 7.09 (active)
15 min
  furin cleavage Z-score: 7.66 (active)
30 min
  furin cleavage Z-score: 8.13 (active)

## CARSARRKRKAGNASASA [FS-1610]
7.5 min
  furin cleavage Z-score: 9.41 (active)
15 min
  furin cleavage Z-score: 11.4 (active)
30 min
  furin cleavage Z-score: 7.56 (active)

## CARSACQRQKAGNASASA [HC1392]
7.5 min
  furin cleavage Z-score: 0.38 (inactive)
15 min
  furin cleavage Z-score: -0.49 (inactive)
30 min
  furin cleavage Z-score: 1.17

## CACVWRRKRKAGNASASA [FS-324]
7.5 min
  furin cleavage Z-score: 4.9 (active)
15 min
  furin cleavage Z-score: 7.08 (active)
30 min
  furin cleavage Z-score: 5.25 (active)

## CADVPCHRPSAGNASASA [HC2311]
7.5 min
  furin cleavage Z-score: 0.698 (inactive)
15 min
  furin cleavage Z-score: 1.24
30 min
  furin cleavage Z-score: 0.271 (inactive)

## CADIHRNKRKAGNASASA [FS-408]
7.5 min
  furin cleavage Z-score: 0.37 (inactive)
15 min
  furin cleavage Z-score: 0.486 (inactive)
30 min
  furin cleavage Z-score: 2.04

## CAPREVPCHRAGNASASA [HC2439]
7.5 min
  furin cleavage Z-score: -1.48 (inactive)
15 min
  furin cleavage Z-score: 1.55
30 min
  furin cleavage Z-score: -0.302 (inactive)

## CAWDVVCCSMAGNASASA [HC2108]
7.5 min
  furin cleavage Z-score: 0.349 (inactive)
15 min
  furin cleavage Z-score: -0.375 (inactive)
30 min
  furin cleavage Z-score: 0.29 (inactive)

## CADSGGARRSAGNASASA [FS-226]
7.5 min
  furin cleavage Z-score: -0.625 (inactive)
15 min
  furin cleavage Z-score: -0.697 (inactive)
30 min
  furin cleavage Z-score: -0.757 (inactive)

## CARGPRRASAAGNASASA [FS-1711]
7.5 min
  furin cleavage Z-score: -0.617 (inactive)
15 min
  furin cleavage Z-score: -0.431 (inactive)
30 min
  furin cleavage Z-score: -0.848 (inactive)

## CARGPRRRRSAGNASASA [FS-856]
7.5 min
  furin cleavage Z-score: 11.2 (active)
15 min
  furin cleavage Z-score: 10 (active)
30 min
  furin cleavage Z-score: 7.78 (active)

## CARGPRARRSAGNASASA [FS-855]
7.5 min
  furin cleavage Z-score: 7.87 (active)
15 min
  furin cleavage Z-score: 7.54 (active)
30 min
  furin cleavage Z-score: 4.95 (active)
